According to PubChem BioAssay (EPA / NIEHS):
The source made the active and inactive calls. Rule for the calls: active = hit-call score of the fitted dose curve at least 0.9, where 1 is the maximum; inactive = score below 0.9.

Legend:
[1] = ATG_CRE_CIS: Attagene CIS-FACTORIAL HepG2 Assay for human cAMP Responsive Element (CRE) binding protein 3 (AID 2282926); details: HepG2 CRE cis-reporter, Attagene multiplexed mRNA; actives raise or lower the signal
Method in brief: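 Capillary electrophoresis of 6-FAM-labelled, HpaI-digested PCR products quantified reporter transcripts. These came from HepG2 transiently transfected with cis-element reporters and exposed to test chemicals for 24 hours, with DMSO defining baseline activity.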

[2] = ATG_CMV_CIS: Attagene CIS-FACTORIAL HepG2 Assay for human CMV (Internal Marker) (AID 2282928); details: HepG2 CMV promoter reporter, transcription factor profiling; actives raise or lower the signal;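 note: endpoint acts as a background internal control marker rather than a target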
Method in brief: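 Fluorescence intensity of RT-PCR-derived reporter fragments, resolved by capillary electrophoresis, gives the signal. HepG2 liver cells bearing transfected cis-element reporters were treated 24 h; activity in either direction was fit relative to DMSO-treated controls.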

[3] = biological target: Aryl hydrocarbon receptor (Homo sapiens) (UniProt P35869); test: ATG_Ahr_CIS: Attagene CIS-FACTORIAL HepG2 Assay for human Aryl Hydrocarbon Receptor (Ahr) (AID 2282930); details: HepG2 AhR cis-factorial reporter transcription; actives raise or lower the signal
Chain of Aryl hydrocarbon receptor (Homo sapiens) (P35869 whole entry, looked up): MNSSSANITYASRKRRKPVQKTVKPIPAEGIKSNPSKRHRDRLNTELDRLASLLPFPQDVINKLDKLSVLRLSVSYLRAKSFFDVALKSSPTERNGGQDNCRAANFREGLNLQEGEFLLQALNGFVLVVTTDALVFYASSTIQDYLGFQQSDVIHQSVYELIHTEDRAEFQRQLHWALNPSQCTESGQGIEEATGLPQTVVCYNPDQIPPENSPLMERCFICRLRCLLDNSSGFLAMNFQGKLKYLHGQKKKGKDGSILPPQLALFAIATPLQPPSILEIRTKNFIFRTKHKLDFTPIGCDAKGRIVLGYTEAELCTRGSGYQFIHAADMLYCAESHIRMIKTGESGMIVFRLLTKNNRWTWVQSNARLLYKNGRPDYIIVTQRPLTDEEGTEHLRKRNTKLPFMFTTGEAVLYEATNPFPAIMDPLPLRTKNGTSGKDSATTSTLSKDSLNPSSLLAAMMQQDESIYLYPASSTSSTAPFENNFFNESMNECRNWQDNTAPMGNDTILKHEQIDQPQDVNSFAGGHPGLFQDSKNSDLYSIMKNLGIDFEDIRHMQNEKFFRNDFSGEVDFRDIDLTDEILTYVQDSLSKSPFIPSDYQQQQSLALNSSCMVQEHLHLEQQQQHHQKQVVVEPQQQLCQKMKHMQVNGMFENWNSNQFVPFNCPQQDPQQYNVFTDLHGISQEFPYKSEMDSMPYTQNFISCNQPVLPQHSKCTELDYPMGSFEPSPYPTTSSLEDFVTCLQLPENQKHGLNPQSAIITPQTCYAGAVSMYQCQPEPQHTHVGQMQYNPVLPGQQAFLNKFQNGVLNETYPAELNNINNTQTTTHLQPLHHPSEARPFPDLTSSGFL
Method in brief: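 HepG2 cells transiently transfected with cis-element-driven multiplexed reporter transcription units; endogenous transcription factor activity measured as reporter mRNA 24 h after dosing. RT-PCR, 6-FAM labelling, HpaI digestion, capillary electrophoresis; bidirectional fitting versus DMSO baseline.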

[4] = ATG_AP_1_CIS: Attagene CIS-FACTORIAL HepG2 Assay for human Activator Protein 1 (AP-1) (AID 2282931); details: HepG2 Attagene cis-factorial AP-1 reporter mRNA; actives raise or lower the signal
Method in brief: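 HepG2 cells transiently transfected with cis-element-driven multiplex reporter units; 24 h compound exposure. Reporter mRNA quantified by RT-PCR, FAM-labelled fragments resolved by capillary electrophoresis; bidirectional fit versus DMSO baseline.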

[5] = ATG_AP_2_CIS: Attagene CIS-FACTORIAL HepG2 Assay for human Activator Protein 2 (AP-2) (AID 2282932); details: HepG2 AP-2 cis-reporter, Attagene transcription factor profiling; actives raise or lower the signal
Method in brief: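 Assay in transfected HepG2 with promoter-regulated reporters, 24 h incubation after dosing. Signal is reporter mRNA fluorescence (RT-PCR, capillary electrophoresis), analysed for both increases and decreases relative to DMSO controls.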

[6] = ATG_BRE_CIS: Attagene CIS-FACTORIAL HepG2 Assay for human Bone Morphogenetic Protein (BMP) Response Element (BRE) (AID 2282933); details: HepG2 BMP response element reporter, Attagene transcription factor profiling; actives raise or lower the signal
Method in brief: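 Transient MRTU transfection of human HepG2 liver cells; 24 h compound treatment; total RNA isolated, reverse-transcribed, PCR-amplified, 6-FAM labelled, HpaI-cut, capillary electrophoresis. DMSO = negative control/baseline, bidirectional fit.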

[7] = biological target: Retinoic acid receptor alpha (Homo sapiens) (UniProt P10276); test: ATG_DR5_RAR_CIS: Attagene CIS-FACTORIAL HepG2 Assay for human Retinoic Acid Receptor Alpha (RARE), DR5 submotif (AID 2282934); details: HepG2 Attagene cis-factorial RARE DR5 reporter, mRNA; actives raise or lower the signal
Chain of Retinoic acid receptor alpha (Homo sapiens) (P10276 whole entry, looked up): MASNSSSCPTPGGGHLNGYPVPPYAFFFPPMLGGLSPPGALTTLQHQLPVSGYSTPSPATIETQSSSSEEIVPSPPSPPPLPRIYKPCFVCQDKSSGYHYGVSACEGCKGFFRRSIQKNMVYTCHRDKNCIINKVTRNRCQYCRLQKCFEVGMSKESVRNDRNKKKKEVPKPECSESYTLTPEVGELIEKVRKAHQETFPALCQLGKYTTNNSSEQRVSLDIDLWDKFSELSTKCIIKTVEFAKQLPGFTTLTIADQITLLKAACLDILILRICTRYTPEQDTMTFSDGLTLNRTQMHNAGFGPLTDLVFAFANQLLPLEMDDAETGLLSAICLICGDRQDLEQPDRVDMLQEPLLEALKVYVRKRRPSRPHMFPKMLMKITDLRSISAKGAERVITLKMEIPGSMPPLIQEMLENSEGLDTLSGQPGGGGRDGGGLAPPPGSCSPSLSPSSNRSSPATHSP
Method in brief: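 HepG2 cells transiently transfected with multiplexed reporter units under cis (DR5 RARE) promoters, so endogenous transcription factor activity is measured. After 24 h compound exposure, reporter mRNA is quantified by RT-PCR with fluorescent labelling and capillary electrophoresis; bidirectional fitting versus DMSO.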

[8] = biological target: Transcription factor E2F1 (Homo sapiens) (UniProt Q01094); test: ATG_E2F_CIS: Attagene CIS-FACTORIAL HepG2 Assay for human E2F Transcription Factor 1 (AID 2282935); details: HepG2 Attagene cis-reporter, E2F reporter RNA transcripts; actives raise or lower the signal
Chain of Transcription factor E2F1 (Homo sapiens) (Q01094 whole entry, looked up): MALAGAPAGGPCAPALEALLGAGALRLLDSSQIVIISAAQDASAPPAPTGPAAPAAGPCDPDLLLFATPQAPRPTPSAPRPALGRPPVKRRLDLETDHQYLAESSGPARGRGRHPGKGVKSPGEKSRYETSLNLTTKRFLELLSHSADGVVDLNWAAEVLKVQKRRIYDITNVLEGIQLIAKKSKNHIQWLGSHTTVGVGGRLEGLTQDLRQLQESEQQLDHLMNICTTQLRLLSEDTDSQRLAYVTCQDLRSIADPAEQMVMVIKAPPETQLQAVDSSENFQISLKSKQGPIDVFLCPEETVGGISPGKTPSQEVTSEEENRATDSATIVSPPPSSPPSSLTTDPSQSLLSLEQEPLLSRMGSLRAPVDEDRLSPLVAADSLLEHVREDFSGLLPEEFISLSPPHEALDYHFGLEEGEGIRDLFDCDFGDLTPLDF
Method in brief: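 In this cis-factorial format, endogenous factor activity drives transfected reporters in HepG2; transcripts collected at 24 h are quantified by fluorescence after RT-PCR and capillary separation.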

[9] = ATG_DR4_LXR_CIS: Attagene CIS-FACTORIAL HepG2 Assay for human Liver X Receptor (LXR), DR4 submotif (AID 2282929); details: HepG2 Attagene DR4 cis-reporter, mRNA transcription; actives raise or lower the signal
Method in brief: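 HepG2 cells transiently transfected with cis-promoter-driven multiplexed reporter units (DR4 element) were dosed for 24 h. Reporter mRNA was quantified by RT-PCR, fluorescent primer extension, HpaI digestion and capillary electrophoresis; bidirectional fitting versus DMSO baseline.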

[10] = biological target: CCAAT/enhancer-binding protein beta (Homo sapiens) (UniProt P17676); test: ATG_C_EBP_CIS: Attagene CIS-FACTORIAL HepG2 Assay for human CCAAT/Enhancer Binding Protein (C/EBP) beta (AID 2282927); details: HepG2 Attagene cis-factorial transcription factor reporter; actives raise or lower the signal
Chain of CCAAT/enhancer-binding protein beta (Homo sapiens) (P17676 whole entry, looked up): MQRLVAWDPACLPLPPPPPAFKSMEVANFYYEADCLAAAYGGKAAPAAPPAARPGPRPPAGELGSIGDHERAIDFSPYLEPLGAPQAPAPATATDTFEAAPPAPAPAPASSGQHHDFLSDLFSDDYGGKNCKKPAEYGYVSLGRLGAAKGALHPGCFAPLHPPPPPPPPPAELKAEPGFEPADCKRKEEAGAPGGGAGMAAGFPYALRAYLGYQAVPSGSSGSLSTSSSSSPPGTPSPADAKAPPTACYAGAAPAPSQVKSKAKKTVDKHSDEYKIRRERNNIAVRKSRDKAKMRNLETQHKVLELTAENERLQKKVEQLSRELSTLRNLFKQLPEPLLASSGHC
Method in brief: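 RT-PCR/capillary electrophoresis fluorescence of reporter mRNA, 24 h post-dose, in HepG2 cells carrying transfected cis-promoter reporter units. Bidirectional curve fitting against DMSO baseline captures gain or loss of signal.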

Measured: AC50

Cc1ccc(S(N)(=O)=O)cc1
not listed: [9] | [10]
inactive: all other assays above

CCCCCCCCCCCCN1CCCCCC1=O
active: [9] 18.6 µM | [6] 16.4 µM
not listed: [4] | [10]
inactive: all other assays above

Nc1ccc(N)c2c1C(=O)c1ccccc1C2=O
active: [1] 3.11 µM | [3] 1.59 µM
not listed: [4] | [10]
inactive: all other assays above

C=C1C[C@]23C[C@@]1(O)CC[C@H]2[C@@]12C=C[C@H](O)[C@@](C)(C(=O)O1)[C@H]2[C@@H]3C(=O)O
not listed: [4] | [5] | [10]
inactive: all other assays above

CCCCCCCCCCCCCCN(CCO)CCO
active: [9] 13.8 µM
not listed: [6] | [10]
inactive: all other assays above

C=C(C)[C@@H]1CC=C(C)C(=O)C1
not listed: [2] | [7] | [10]
inactive: all other assays above

CCCN(CCC)S(=O)(=O)c1ccc(C(=O)O)cc1
not listed: [10]
inactive: all other assays above

C1CCCCC1
not listed: [2] | [4] | [10]
inactive: all other assays above

FC(F)(F)COCC(F)(F)F
not listed: [1]
inactive: all other assays above

C=C(C)C1CC=C(C)C(=O)C1 (stereo not given)
not listed: [6] | [7] | [10]
inactive: all other assays above

Cc1ncc[nH]1
not listed: [2] | [6] | [10]
inactive: all other assays above

O=C(O)c1cc(C(=O)O)cc([N+](=O)[O-])c1
not listed: [4] | [10]
inactive: all other assays above

CCC(C)c1cc([N+](=O)[O-])cc([N+](=O)[O-])c1OC(=O)OC(C)C (stereo not given)
active: [4] 25.8 µM | [5] 39.7 µM | [6] 100 µM
not listed: [10]
inactive: all other assays above

Nc1c(Cl)cc(Cl)cc1[N+](=O)[O-]
not listed: [2] | [4] | [9]
inactive: all other assays above

CN(C)C(=O)Nc1ccc(Oc2ccc(Cl)cc2)cc1
active: [2] 71.9 µM | [9] 72 µM | [4] 100 µM | [6] 113 µM
not listed: [10]
inactive: all other assays above

C[C@H]1C[C@@H](O)CC(C)(C)C1
not listed: [2] | [10]
inactive: all other assays above

CC(CN=Cc1ccccc1O)N=Cc1ccccc1O (stereo not given)
active: [2] 100 µM | [3] 68.7 µM | [4] 100 µM
not listed: [5] | [10]
inactive: all other assays above

C=COCCOCCOC=C
not listed: [10]
inactive: all other assays above

C=C(C)C(=O)OCCOC1CC2CC1C1C=CCC21 (stereo not given)
not listed: [4] | [6] | [10]
inactive: all other assays above

C=C(C)[C@H]1CC=C(C)C(=O)C1
not listed: [4] | [7] | [10]
inactive: all other assays above

CC=CC=CCOC(=O)C(C)C
active: [9] 130 µM | [4] 100 µM
inactive: [1] | [2] | [3] | [7] | [8]

CC(C)(CO)[C@@H](O)C(=O)NCCC(=O)O
not listed: [10]
inactive: all other assays above

OCc1cccc(Oc2ccccc2)c1
not listed: [9] | [10]
inactive: all other assays above

Nc1ccn([C@H]2CS[C@@H](CO)O2)c(=O)n1
not listed: [10]
inactive: all other assays above

Cc1ccc(C)o1
not listed: [2] | [10]
inactive: all other assays above

CCCCCCC(C)(C)S
not listed: [6] | [10]
inactive: all other assays above

CCCCCCOCCOCCO
not listed: [10]
inactive: all other assays above
